We go through 39 molecules from PubChem BioAssay (NCI).

Where “and” joins values, the source holds several entries; their conditions need not be identical. Identical values can stand only once. Compounds without any hit were thinned out: in the full panel of roughly 83,000, 20% have a hit.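 Method: cells in 96-well plates; compound added at one concentration; 48 h incubation; percent growth measured; values under 10 scored active.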 A number with no mark means an inactive call. Calls of active or inactive are those of the source.

The subject of the assay is HL-60(TB) leukemia. Kind of assay: NCI-60 one-dose screen, 48 h (100 = growth as untreated, 0 = no growth, -100 = all killed). The note with it: 10 µM unless noted.
On to `O=C1N=NC2=C1c1c3ccccc3c(O)n1CC2`, for which the growth is 105%.

In the case of `CCCC1CCC(=C2C(=O)CCC2=O)O1` (centres undefined), the growth is 148% and 153%.

For the molecule `CSc1nc(NCCO)c(C#N)c(-c2cccc(N)c2)n1`, the growth was 96.1%.

On to `CNCCCNCCCCNCCCN1C(=O)c2ccc3c4c(ccc(c24)C1=O)C(=O)N(CCCNCc1ccccc1OC)C3=O`, for which the growth is 23%.

With `CCC(=C(c1ccc(OCCN2CCCC2)cc1)c1ccc(OCCN2CCCC2)cc1)c1ccc(Cl)cc1`, the growth is -52.5% (active).

On to `CS(=O)CC(=N\O)/C(CS(C)=O)=N\O` (centres undefined), for which the growth was 101%.

As to `CC1(c2ccccc2O)NN=C(/N=C/c2cccc([N+](=O)[O-])c2)N1C(Cc1c[nH]c2ccccc12)C(=O)O` (centres undefined), the growth is 120%.

With `O=c1oc2cc(OS(=O)(=O)c3ccc(F)cc3)ccc2c2c1CCCCC2`, the growth is 60.6%.

As to `O=C(CC(O)c1ccccc1)Nc1ccccn1` (centres undefined), the growth is 97.3%.

Turning to `Nc1nc2c([nH]1)c1[nH]c3ccccc3c1c1[nH]c3ccccc3c21`, the growth was 25.5%.

Consider `CCc1ccccc1-n1c(-c2ccc(Cl)cc2)cc(-c2ccc(OC)cc2)c(C#N)c1=O`, for which the growth is 68.8%.

As for `COc1cccc(/C=N/Nc2nc3ccccc3s2)c1OC`, the growth was 49.9%.

For the molecule `CCCCCCCCCCCCCCNc1nc(CO)ncc1-c1ccc(C(F)(F)F)cc1`, the growth is 99.1%.

Turning to `Cc1cccc(CO)c1`, the growth is 109%.

In the case of `Cc1ccc(Cn2c(N3CCC(C(=O)NCc4cccs4)CC3)nc3ccccc32)cc1`, the growth was -14.4% (active).

Regarding `[B-][N+](CC)(CC)c1ccccc1`, the growth was 45.6%.

For `O=C(Nc1ccc(Cl)c(C(F)(F)F)c1)Nc1ccc(-c2cccnc2)cc1N1CCC(CO)CC1`, the growth was -6.89% (active).

In the case of `O=C1C2=C(C(=O)c3ccccc31)C(O)(S(=O)(=O)O)C(O)(S(=O)(=O)O)C1N=CC=CC21` (centres undefined), the growth was 28.7% and 31.4%.

On to `Cc1cc(O)ccc1C1=NN(c2ccc(S(N)(=O)=O)cc2)C(=O)CC1`, for which the growth was 4.22% (active).

On to `COc1ccc(NC(=O)C2c3ccccc3C(=O)N(CC(C)C)C2c2cccs2)cc1` (centres undefined), for which the growth is 90%.

As to `CCOC(=O)c1cc(C(=O)OCC)c(C)nc1C`, the growth was 96.9%.

With `COc1cccc(O)c1O`, the growth is 73.6%.

Regarding `COc1ccc2nc(C)cc(Nc3ccc(Cl)cc3)c2c1`, the growth is 95.6%.

Regarding `O=C(/C=C/CN1CCOCC1)Nc1cc2c(Nc3ccc(F)c(Cl)c3F)ncnc2cc1OCCOC(F)F`, the growth was 76.9%.

On to `O=c1cc(-c2ccccc2)oc2cc(OCc3cn(Cc4ccc(F)cc4)nn3)cc(O)c12`, for which the growth is 104% [100 µM].

With `Cc1ccc(NC(=O)CN2CCOCC2)cc1Cl`, the growth was 74.2%.

As for `COc1ccccc1NC(=O)Cn1cc(CN2CCN(c3ccnc4cc(Cl)ccc34)CC2)nn1`, the growth was 131%.

Turning to `Cc1cc(=O)[nH]c2c(C#N)cnn12`, the growth was 106%.

`CCCCn1cnc2c(Sc3c([N+](=O)[O-])ncn3C)nc(N)nc21`: the growth was 54.3%.

For the molecule `N#Cc1c(NC(=O)c2cccc(Br)c2)sc2c1CCCC2`, the growth was 62.4%.

With `COc1ccc(C(=O)/C=C/c2c(C(F)(F)F)nc3ccccn23)cc1OC`, the growth is 2.72% (active).

As for `COc1ccc(OC)c(/C=C2\COc3ccc(O)cc3C2=O)c1`, the growth is 82.2%.

`CCSc1nc(NC)c2cc(-c3ccc(C(F)(F)F)cc3)ccc2n1`: the growth is 98.3%.

In the case of `CN1CCN(Cc2ccc(NC(=O)c3ccc(C#N)c(C#Cc4cnc(N)c5ncccc45)c3)cc2C(F)(F)F)CC1`, the growth was 60.8%.

`O=C1c2cc3c(cc2-c2c1c1cc(Cl)c(Cl)cc1c(=O)n2C[C@H](O)CO)OCO3`: the growth was -22.6% (active).

On to `C=Cc1cc[n+](CCCCCCCCCCCC)cc1`, for which the growth is 80%.

As for `Cc1ccc(/C=N/Nc2nc(Nc3ccccc3)nc(-n3nc(C)cc3C)n2)cc1`, the growth is 53.3%.

In the case of `O=C(/C=C/c1c(-c2ccccc2)[nH]c2ccccc12)S(=O)(=O)c1ccccc1`, the growth was -22.1% (active).

For `CC(C)(C)[Si](C)(C)O[C@H]1C(=O)C=CN2CC=C[C@@H]12`, the growth is 89.5% [100 µM].
